Screens as filed in PubChem.
VP16 counter: counter-screen for ROR gamma inhibitors: Gal4-VP16 reporter; 310,000 compounds, 3.5% hits; Potency, µM (top dose mostly 53.6 µM), for inactives: at the highest dose activity, negative = inhibition, hits mostly inhibitors; Drosophila S2 Gal4-VP16 UAS-luciferase, luminescence, 20 h;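 also: Gal4-VP16 expression switched on by copper sulfate through the metallothionein promoter; % is scaled to controls: 0 for no effect and ±100 for the full control effect; nearly all actives have a fitted effect of over 50% in size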
MCF10A rerep: inducers of DNA re-replication in MCF 10A breast cells. Potency, µM (highest dose often 46.1 µM), without a hit: at the highest dose activity, positive = re-replication, usual class: activators. 350,000 compounds, 2.9% hits. MCF 10A DNA re-replication, Hoechst nuclear intensity, 48 h; also: % of control where 0% means no effect; nearly all actives have a fitted effect of over 50% in size
SW480 rereplic: inducers of DNA re-replication in SW480 colon cancer cells | 340,000 compounds, 1.8% hits | Potency, µM (highest dose often 46.1 µM), for inactives: at the top dose re-replication activation, actives largely listed as activators | SW480 DNA re-replication, Hoechst DNA content imaging, 48 h; also: % of control where 0% means no effect; nearly all actives have a fitted effect of over 55% in size
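Hoechst fluorescence of nuclei (405 nm excitation, 500-530 nm emission) measured by plate-scanning imager after 48 hr compound exposure at 37 C; re-replication scored as increased number of nuclei with elevated intensity.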
KB-V1 MDR tox: kills drug-selected multidrug resistant KB-V1 cells; KB-V1 MDR cells viability, CellTiter-Glo, 72 h; Potency, µM (series often up to 46.1 µM), hits mostly cytotoxic; 400,000 compounds, 3.4% hits; AID 1347076; also: % is scaled to controls: 0 for no effect and ±100 for the full control effect; nearly all actives have a fitted effect of over 60% in size
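Cytotoxicity via CellTiter-Glo luminescence after 72 h compound exposure at 37 degrees C. Cells: drug-selected KB-V1 line, DMEM phenol-red free plus 10% FBS. Compounds tested at multiple concentrations; normalized data fitted to concentration-effect curves.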
KB-3-1 cytotox: kills parental KB-3-1 adenocarcinoma cells; Potency, µM (titrated, usually from 46.1 µM), usual class: cytotoxic; KB-3-1 viability, CellTiter-Glo ATP luminescence, 72 h; AID 1347075; 400,000 compounds, 1.4% hits; also: % is scaled to controls: 0 for no effect and ±100 for the full control effect; nearly all actives have a fitted effect of over 60% in size
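Cytotoxicity measured as CellTiter-Glo luminescence after 72 h at 37 C. Compound titrations were pinned onto drug-naive KB-3-1 parental adenocarcinoma cells grown in DMEM with 10% FBS, and normalized data fitted to concentration-response curves.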
RORg inh: ROR gamma (mouse) transcription inhibition | Drosophila S2 Gal4-RORgamma UAS-luciferase reporter, 20 h | AID 2551 | Potency, µM (top dose mostly 53.6 µM), for inactives: at the top dose activity change, negative = inhibition, most hits filed as inhibitors | 310,000 compounds, 5.4% hits; also: % is scaled to controls: 0 for no effect and ±100 for the full control effect; nearly all actives have a fitted effect of over 60% in size
Target sequence (P51450 whole entry, looked up, the tested form may be a part): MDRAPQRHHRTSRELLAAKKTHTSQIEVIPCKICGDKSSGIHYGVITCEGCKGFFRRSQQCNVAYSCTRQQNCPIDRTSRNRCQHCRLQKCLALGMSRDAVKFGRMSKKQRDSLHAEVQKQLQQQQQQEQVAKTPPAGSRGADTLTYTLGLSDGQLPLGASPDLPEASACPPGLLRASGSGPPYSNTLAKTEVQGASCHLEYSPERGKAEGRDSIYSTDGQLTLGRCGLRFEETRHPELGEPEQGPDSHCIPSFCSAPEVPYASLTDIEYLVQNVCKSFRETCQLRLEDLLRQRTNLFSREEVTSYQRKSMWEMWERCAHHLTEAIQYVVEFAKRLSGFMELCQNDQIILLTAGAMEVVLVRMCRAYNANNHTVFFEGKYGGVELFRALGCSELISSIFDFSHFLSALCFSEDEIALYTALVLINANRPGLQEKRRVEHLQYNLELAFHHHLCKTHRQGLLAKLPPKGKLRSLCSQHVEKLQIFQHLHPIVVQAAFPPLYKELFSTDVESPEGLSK
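Luciferase reporter read in Schneider cells carrying Gal4-RORγ (mouse) and UAS-Photinus luciferase; cells given compound 1 h before 700 uM copper sulfate induction, then incubated 20 h at ambient temperature.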
The depositor's hits bear a star; [ ] = another dose, or the depositor's remark. The list is not random: actives were taken first. Their share in the collection is about 10%. Calls follow the shape of the dose curve; as a rule, active = well fitted curve in the direction sought with a large enough effect; inconclusive = small, poorly fitted or top-dose-only effect, or another doubt; inactive = no such curve, though single readings can be large; an effect the other way counts as inactive or inconclusive. Potency is read from the fitted curve at half-maximal effect.

For O=C(c1cccnc1)N1CCN(Cc2cccc(F)c2)CC1 the results were VP16 counter -1%, MCF10A rerep inconclusive, SW480 rereplic inconclusive, KB-V1 MDR tox inactive, KB-3-1 cytotox inactive and RORg inh -7%.
Screening Cc1ccc(CNC(=O)c2ccc(N3CCCC3)c(NC(=O)Nc3ccc(F)c(Cl)c3)c2)cc1 returned KB-V1 MDR tox inactive and KB-3-1 cytotox inactive.
Screening COc1ccc([C@H]2CC(=O)C=C(c3cc(F)ccc3OC)C2)cc1 returned MCF10A rerep 21µM*, SW480 rereplic inconclusive, KB-V1 MDR tox inconclusive and KB-3-1 cytotox inconclusive.
Cc1nc(N2CCN(Cc3ccc(Cl)cc3)CC2)c2oc3ccccc3c2n1 was read as VP16 counter -5%, MCF10A rerep inconclusive, SW480 rereplic 6%, KB-V1 MDR tox inconclusive, KB-3-1 cytotox inactive and RORg inh -35%.
CCSS(=O)(=O)c1cccc2cccnc12 was read as VP16 counter inconclusive, MCF10A rerep inconclusive, SW480 rereplic inconclusive, KB-V1 MDR tox inactive, KB-3-1 cytotox inactive and RORg inh 22µM*.
For CC1CC(C)CN(CCOCCSc2ccc(Cl)cc2)C1 (centres undefined) the results were VP16 counter 6%[10 µM], MCF10A rerep 16µM*, SW480 rereplic inconclusive, KB-V1 MDR tox inactive, KB-3-1 cytotox inactive and RORg inh -10%.
Screening CC(C)(C)OC(=O)N1CCC[C@H]1C(=O)O returned VP16 counter 2%, MCF10A rerep 24%, SW480 rereplic -21%, KB-V1 MDR tox inactive, KB-3-1 cytotox inactive and RORg inh -2%.
Screening COc1ccc(CNC(=O)CN(Cc2ccc(C)cc2)C(=O)c2csnn2)cc1 returned VP16 counter -13%, MCF10A rerep 0%, SW480 rereplic -13%, KB-V1 MDR tox inactive, KB-3-1 cytotox inactive and RORg inh 10%.
`Cn1ncc(Cl)c1C(=O)Nc1nc2ccc(Cl)cc2s1` gave VP16 counter inconclusive, MCF10A rerep 7%, SW480 rereplic -2%, KB-V1 MDR tox inactive, KB-3-1 cytotox inactive and RORg inh 11µM*.
COc1cc(-c2nnc(Sc3ccc(C(F)(F)F)cc3[N+](=O)[O-])o2)cc(OC)c1OC was read as VP16 counter 9%, MCF10A rerep 18µM*, SW480 rereplic inconclusive, KB-V1 MDR tox inactive, KB-3-1 cytotox inactive and RORg inh -17%.
CC1(C)Oc2ccc3ccc(=O)oc3c2C(N2CCCCC2)C1O (centres undefined) was read as VP16 counter 9%, MCF10A rerep -177%[0.0737 µM], SW480 rereplic -44%, KB-V1 MDR tox inactive, KB-3-1 cytotox inactive and RORg inh 39%.
For Cc1ccc(NC(=O)C2CCN(S(=O)(=O)c3ccc4c(c3)CCCN4C(=O)C3CCC3)CC2)cc1 the results were KB-V1 MDR tox inactive and KB-3-1 cytotox inactive.
COC(=O)[C@]1(C)CCC[C@@]2(C)C3CC[C@@]4(C)C[C@]3(CCC21)CC(=O)N4 (some centres undefined) was read as MCF10A rerep -7%, SW480 rereplic inconclusive, KB-V1 MDR tox inactive and KB-3-1 cytotox inactive.
c1ccc(-c2nnc3sc(CN4CCc5ccccc54)cn23)cc1 was read as VP16 counter -12%, MCF10A rerep -2%, SW480 rereplic 0%, KB-V1 MDR tox inconclusive, KB-3-1 cytotox 21µM* and RORg inh inconclusive.
Screening Cc1ccc(COc2ccc(-c3nnco3)cc2)cc1 returned VP16 counter -5%, MCF10A rerep -3%, SW480 rereplic -1%, KB-V1 MDR tox inactive, KB-3-1 cytotox inactive and RORg inh 10%.
`c1nc(N2CCCCCC2)c2[nH]cnc2n1` gave VP16 counter -24%, MCF10A rerep 16%, SW480 rereplic -6%, KB-V1 MDR tox 23µM*, KB-3-1 cytotox inactive and RORg inh 95%.
`CCNc1ccccc(C(=O)/C=C/c2ccc3c(c2)OCO3)c1=O` gave VP16 counter inconclusive, MCF10A rerep inconclusive, SW480 rereplic -14%, KB-V1 MDR tox inactive, KB-3-1 cytotox inactive and RORg inh 7.9µM*.
Screening Cc1cc(C)cc(OCC(=O)Nc2ccc3c4c(cccc24)CC3)c1 returned VP16 counter inconclusive, MCF10A rerep inconclusive, SW480 rereplic 1%, KB-V1 MDR tox inactive, KB-3-1 cytotox inactive and RORg inh inconclusive.
Screening Cc1ccc(C(=O)Nc2nnc(S(=O)(=O)N3CCc4ccccc43)s2)cc1 returned KB-V1 MDR tox inactive and KB-3-1 cytotox inactive.
Cc1ccc(/C=N\NC(=O)c2cncc(Br)c2)o1 was read as VP16 counter inconclusive, MCF10A rerep -5%, SW480 rereplic -33%, KB-V1 MDR tox inconclusive, KB-3-1 cytotox inconclusive and RORg inh 5µM*.
For CCN=C1NN=C(c2cc(C)n(CCc3ccccc3)c2C)CS1 the results were VP16 counter -2%, MCF10A rerep inconclusive, SW480 rereplic 13%, KB-V1 MDR tox inconclusive, KB-3-1 cytotox inactive and RORg inh 0%.
Screening CCOC(=O)C1=Nc2ccccc2C1=[N+]=[N-] returned VP16 counter -19%, MCF10A rerep 2.6µM*, SW480 rereplic inconclusive, KB-V1 MDR tox 2.6µM*, KB-3-1 cytotox inconclusive and RORg inh -19%.
Screening CCCCN(c1ccccc1)S(=O)(=O)c1cccc(C(=O)Nc2c(C)n(C)n(-c3ccccc3)c2=O)c1 returned MCF10A rerep inconclusive, SW480 rereplic -6%, KB-V1 MDR tox 2.6µM* and KB-3-1 cytotox 26µM*.
`CC(=O)c1sc(NC(=O)C2COc3ccccc3O2)nc1C` (centres undefined) gave VP16 counter 10µM*, MCF10A rerep -7%, SW480 rereplic -5%, KB-V1 MDR tox inactive, KB-3-1 cytotox inactive and RORg inh 7.1µM*.
Cc1cc(NC(=O)C(C)SCC(=O)N(C)CC(=O)Nc2ccc(Br)cc2C)no1 (centres undefined) was read as VP16 counter 13µM*, MCF10A rerep 4%, SW480 rereplic 4%, KB-V1 MDR tox inactive, KB-3-1 cytotox inactive and RORg inh 13µM*.
Cc1ccc(C2(C)NC(=O)N(CC(=O)NCCN3C(=O)S/C(=C\c4cccnc4)C3=O)C2=O)cc1 (centres undefined) was read as MCF10A rerep 40%, SW480 rereplic 5.8µM*, KB-V1 MDR tox inactive and KB-3-1 cytotox inactive.
Screening N#C/C(=N\Nc1cc(Cl)cc(Cl)c1)c1nnc2n1CCCCC2 returned VP16 counter 6.3µM*, MCF10A rerep inconclusive, SW480 rereplic -9%, KB-V1 MDR tox inactive, KB-3-1 cytotox inactive and RORg inh 6.3µM*.
Screening CC(C)(C)C(=O)N1CCc2cc(-c3csc(N)n3)ccc21 returned VP16 counter 10µM*, MCF10A rerep -1%, SW480 rereplic 13%, KB-V1 MDR tox inactive, KB-3-1 cytotox inconclusive and RORg inh 13µM*.
